Results: PubChem BioAssay (Tox21)
Values joined by “and” are separate entries in the source; they are usually repeats but may differ in a detail not shown here. Equal entries are not always repeated. Inconclusive results are not listed. A number with no mark means an inactive call. Active and inactive are the calls of the source. Calls follow the shape of the dose curve; as a rule, active = well fitted inhibition curve with a large enough effect in the repeat runs; inconclusive = weak or mixed curves; inactive = no such curve, though single readings can be large or run the other way.

What follows are compounds tested against Aromatase (Homo sapiens) (UniProt P11511) (assay: qHTS assay to identify aromatase inhibitors (AID 743083; also: nearly all actives have a fitted effect of over 55% in size)). Conditions: MCF-7 aro ERE, testosterone-driven ERE luciferase, 24 h; series mostly up to 70.3 µM; activity, negative = inhibition: at the top concentration.
Sequence of Aromatase (Homo sapiens) (P11511 whole entry, looked up): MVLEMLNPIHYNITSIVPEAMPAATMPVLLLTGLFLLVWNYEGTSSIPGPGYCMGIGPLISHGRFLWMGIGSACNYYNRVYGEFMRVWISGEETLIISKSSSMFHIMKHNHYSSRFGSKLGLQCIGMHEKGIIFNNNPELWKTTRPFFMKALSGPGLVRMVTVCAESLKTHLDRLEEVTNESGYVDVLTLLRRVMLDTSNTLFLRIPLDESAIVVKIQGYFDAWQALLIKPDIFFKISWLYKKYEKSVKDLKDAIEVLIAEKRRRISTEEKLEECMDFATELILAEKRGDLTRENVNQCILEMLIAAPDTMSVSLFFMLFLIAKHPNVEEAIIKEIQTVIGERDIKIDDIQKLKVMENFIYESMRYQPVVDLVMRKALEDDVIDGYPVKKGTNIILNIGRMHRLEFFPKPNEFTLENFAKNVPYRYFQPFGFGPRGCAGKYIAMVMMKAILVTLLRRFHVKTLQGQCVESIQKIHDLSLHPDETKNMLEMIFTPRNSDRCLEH
% is scaled to controls: 0 for no effect and ±100 for the full control effect; potency is read from the fitted curve at half-maximal effect.

SMILES	activity, negative = inhibition	Potency
CN(C)[C@@H]1C(=O)C(C(N)=O)=C(O)[C@@]2(O)C(=O)C3=C(O)c4c(O)ccc(Cl)c4[C@@H](O)[C@H]3C[C@@H]12	-6.43%	–
Nc1c2ccccc2nc2ccccc12	–	18.8 µM (active) and 6.03 µM (active)
NC(=O)CC[C@@H]1NC(=O)[C@H](Cc2ccccc2)NC(=O)[C@H](Cc2ccc(O)cc2)NC(=O)CCSSC[C@@H](C(=O)N2CCC[C@H]2C(=O)N[C@@H](CCCN=C(N)N)C(=O)NCC(N)=O)NC(=O)[C@H](CC(N)=O)NC1=O	–	inactive
O=C(Nc1ccc(Oc2ccc(Cl)cc2)c(Cl)c1)c1cc(I)cc(I)c1O	-10.8%	–
CC(NN)c1ccccc1 (stereo unspecified)	6.93%	–
O=Cc1cc(O)ccc1Br	96.4% [at 95 µM]	–
CCN(C(=O)c1cc(C)cc(OC[C@H](C)Nc2ccncc2)c1)C(C)C	-3.97%	–
OCCN(CCO)c1nc(N2CCCCC2)c2nc(N(CCO)CCO)nc(N3CCCCC3)c2n1	-7.66%	–
CN(C/C=C/C#CC(C)(C)C)Cc1cccc2ccccc12	-5.62%	–
Cc1cc(=O)oc2cc(N(C)C)ccc12	67.2%	–
CSc1ccc(/C=C2/C(C)=C(CC(=O)O)c3cc(F)ccc32)cc1	-8.28%	–
CCN(CC)CCCC(C)Nc1c2ccc(Cl)cc2nc2ccc(OC)cc12 (stereo unspecified)	8.96%	–
CCCCCCCCCOC(=O)c1ccc(O)cc1	–	30.2 µM (active)
CC(C)=CCOc1ccc(/C=C/C(=O)c2ccc(OCC=C(C)C)cc2OCC(=O)O)cc1	18.8%	–
CCOC(=O)c1nc(C(Cl)(Cl)Cl)n(-c2ccc(Cl)cc2Cl)n1	–	61.1 µM (active)
Cc1cc(O)c2ccccc2c1O	-19.4%	–
